Experimental data reported in PubChem BioAssay (NCI).
About 79,000 compounds went through this panel and 15% of them were active in at least one assay; those are over-represented in the sample as a whole. Calls of active or inactive are those of the source. No stated cut-off is given here; in the data, active means growth inhibition above about 70%; inactive means the rest.

Experiments:
[1] = NCI Yeast Anticancer Drug Screen. Data for the rad50 strain (AID 155);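 further: 0% = growth of vehicle-only cultures of the same strain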; conditions: S. cerevisiae rad50 strain growth inhibition; at 50.0 µM; stronger effect = higher value
How it was run: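 Cells are treated with compound, grown, and their growth is then scored against vehicle-only cultures of the same repair-deficient yeast strain.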

[2] = NCI Yeast Anticancer Drug Screen. Data for the mec2-1 strain (AID 157); conditions: S. cerevisiae mec2-1 strain, at 50.0 µM, stronger effect = higher value
How it was run: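 Vehicle-treated cultures served as reference for growth inhibition of compound-exposed mec2-1 yeast.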

[3] = NCI Yeast Anticancer Drug Screen. Data for the sgs1 mgt1 strain (AID 161);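 further: 0% = growth of cultures given vehicle only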; conditions: S. cerevisiae sgs1 mgt1 strain, at 50.0 µM, stronger effect = higher value
How it was run: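 Inhibition of yeast growth, normalised to vehicle-treated controls, is reported for a strain bearing genetic alterations in DNA damage repair.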

[4] = NCI Yeast Anticancer Drug Screen. Data for the cln2 rad14 strain (AID 165);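 further: 0% = growth equal to vehicle treated cultures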; conditions: S. cerevisiae cln2 rad14 strain, at 50.0 µM, stronger effect = higher value
How it was run: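 Each compound was tested on cln2 rad14 yeast. Inhibition of growth was calculated against vehicle-exposed controls.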

[5] = NCI Yeast Anticancer Drug Screen. Data for the bub3 strain (AID 167); conditions: S. cerevisiae bub3 mutant strain, at 50.0 µM, stronger effect = higher value
How it was run: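 Part of a panel of yeast mutants defective in DNA damage repair or cell cycle regulation. Each strain is grown with compound, and inhibition is calculated relative to solvent-treated cultures.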

[6] = NCI Yeast Anticancer Drug Screen. Data for the mlh1 rad18 strain (AID 175); conditions: S. cerevisiae mlh1 rad18 strain growth inhibition; at 50.0 µM; stronger effect = higher value
How it was run: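 Vehicle-treated cultures served as the reference for growth inhibition in a yeast strain carrying DNA damage repair alterations exposed to each compound.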

Measured: growth inhibition

CCOC(=O)C1=[N+]([O-])OC2=C(O)CCCC21 (configuration not stated)
inactive: [1] 5.7% | [2] 2.25% | [3] 9.05% | [4] -8.85% | [5] 2.4% | [6] -19.3%

N#CC(C#N)=NO (tested in a mixture with another compound)
inactive: [1] 11.8% | [2] 6.6% | [3] -7.7% | [4] -0.75% | [5] 5.3% | [6] 5.75%

CCCCCCCCCCCCC1CC(=O)OC1=O (configuration not stated)
inactive: [1] 3.65% | [2] -15.4% | [3] 13% | [4] 18.1% | [5] 32.5% | [6] -8.85%

CCCCCC(C)C(C#N)C(=O)OCC (configuration not stated)
inactive: [1] 1.2% | [2] -18.4% | [3] -14.4% | [4] -3.75% | [5] -18.9% | [6] -20.9%

C(=Nc1cccc2ccccc12)Nc1cccc2ccccc12
inactive: [1] -10.9% | [2] -38.7% | [3] -5.8% | [4] -6.7% | [5] -48.8% | [6] 1.25%

COc1ccccc1NC(=O)C(C#N)=C(SC)SC
inactive: [1] 2.05% | [2] -14.2% | [3] 0.1% | [4] 18.6% | [5] -22.4% | [6] -13.7%

Nc1c(S(=O)(=O)O)ccc2c1C(=O)c1ccccc1C2=O
inactive: [1] 27.9% | [2] 24.2% | [3] 34% | [4] 6.5% | [5] 49.1% | [6] 16.4%

Cc1cc(C)c(NC(=O)NC2CCCCC2)c(C)c1
inactive: [1] 4.7% | [2] 7.05% | [3] 23.6% | [4] -3.55% | [5] 34% | [6] 31.1%

CC(=O)O[C@@H]1[C@H]2O[C@H]2[C@H]2O[C@@]2(COC(=O)c2ccccc2)[C@H]1OC(C)=O
inactive: [1] 12.8% | [2] -25.2% | [3] 24.4% | [4] -6% | [5] 0.75% | [6] -38.5%

O=C1OC2C(Cl)C3CC1C2C3 (configuration not stated)
inactive: [1] -12.2% | [2] -9.6% | [3] -22.3% | [4] -13.2% | [5] 4.65% | [6] -31.4%

COC(=O)C(Cc1c[nH]c2ccccc12)NP(=O)(O)OCC1OC(n2cc(F)c(=O)[nH]c2=O)CC1O (configuration not stated)
inactive: [1] -31.4% | [2] -17.1% | [3] -38.5% | [4] -9.2% | [5] -24.7% | [6] -16.1%

CCOC(=O)C(=CNc1cccc(N)n1)C(=O)OCC
inactive: [1] -3.35% | [2] -17.9% | [3] 28% | [4] -8.55% | [5] 20.4% | [6] 5.75%

O/N=C1\CCCC\C1=N/O
inactive: [1] 6.55% | [2] -9.8% | [3] -8.35% | [4] -3.1% | [5] 8.95% | [6] -4.25%

O=c1oc2ccc3ccccc3c2c(-c2ccc(O)cc2)c1-c1ccccc1
active: [1] 98.7% | [2] 98.5% | [3] 98.9% | [4] 97.2% | [5] 98.2% | [6] 98.7%

Cc1ccc(S(=O)(=O)OCC2CCC(COS(=O)(=O)c3ccc(C)cc3)O2)cc1 (configuration not stated)
inactive: [1] -4.9% | [2] -14.4% | [3] -4.85% | [4] 10.7% | [5] -0.35% | [6] -6.9%

C=Cc1c(Cl)cccc1Cl
inactive: [1] 0.25% | [2] -8.85% | [3] -5.55% | [4] 3.5% | [5] -18.6% | [6] -11.3%

CCOC(=O)C12CCCC1(O)N(NC(=O)c1ccccc1)C(C)=C2C(=O)OC (configuration not stated)
inactive: [1] 10.8% | [2] 21.6% | [3] 6.3% | [4] -56.5% | [5] 2.95% | [6] -10.2%

O=C(Cc1ccccc1)NNC(=O)Nc1ccccc1
inactive: [1] 4% | [2] -3.6% | [3] 9.4% | [4] -26.6% | [5] 2.5% | [6] 1.05%

O=C(Nc1ccccc1)Oc1ccc(/C=N/Sc2cccc([N+](=O)[O-])c2)cc1
active: [3] 73.8% | [5] 73.8%
inactive: [1] 67.1% | [2] 60.6% | [4] 21.2% | [6] 62.2%

Cc1cc(=O)c2c(ccc3c(=O)cc(C)[nH]c32)[nH]1
inactive: [1] -56.8% | [2] -21.2% | [3] -14.3% | [4] -52.2% | [5] -3.1% | [6] 3.25%

O=C(O)C(O)c1cccc([N+](=O)[O-])c1 (configuration not stated)
inactive: [1] 11.1% | [2] 11.7% | [3] -8.8% | [4] -7.05% | [5] -32.2% | [6] -12.9%

Cc1cc2nc(C(C)C(=O)c3ccc(Cl)cc3)c(=O)[nH]c2cc1C (configuration not stated)
inactive: [1] -12.1% | [2] -12.7% | [3] -0.9% | [4] 0.5% | [5] -24.4% | [6] -3.9%

COc1ccc(C2C(=O)C(Cl)N2Nc2nc(C)cc(=O)[nH]2)cc1OC (configuration not stated)
inactive: [1] 1.45% | [2] -18.9% | [3] 4.2% | [4] -2.3% | [5] -27.9% | [6] -15.8%

CCc1nc2c(c(=O)n(C)c(=O)n2C)n1C
inactive: [1] -2.65% | [2] -4.15% | [3] -8.45% | [4] -3.85% | [5] 2.85% | [6] -7.5%

N#CCCS(=O)(=O)O
inactive: [1] 29.1% | [2] 21.9% | [3] -6.9% | [4] 1.95% | [5] 15.9% | [6] 13.8%

C(=C\c1ccc(OCc2ccccc2)cc1)/c1ccc(OCc2ccccc2)cc1
inactive: [1] -5.5% | [2] -13.7% | [3] -13.6% | [4] -7.6% | [5] -24.6% | [6] -26%

O=C1c2cc(Cl)ccc2-n2c(noc2=O)C2CSCN12 (configuration not stated)
inactive: [1] -8% | [2] -10.3% | [3] -21% | [4] 8.85% | [5] -18.3% | [6] 11.6%

O=C1CCN2C(=O)CCN12
inactive: [1] 1.1% | [2] -10.2% | [3] 18.7% | [4] 14.8% | [5] 11% | [6] 2.35%

N#CCc1ccccc1C(C#N)C(=O)CCC(=O)C(C#N)c1ccccc1CC#N (configuration not stated)
inactive: [1] 45.6% | [2] 26.1% | [3] 22.6% | [4] -28.4% | [5] 6.75% | [6] 44.7%

O=C(COc1ccc(Cl)cc1)Nc1nccs1
inactive: [1] 4.95% | [2] 32% | [3] 26.6% | [4] 5.7% | [5] 20.4% | [6] 21.4%

Cc1cc2nc(Cl)n(C3OC(CO)C(O)C3O)c2cc1C (configuration not stated)
inactive: [1] 16.6% | [2] -7.15% | [3] 0.15% | [4] 4.8% | [5] -1% | [6] 12.8%

CCCCCCCCCCCCCCOc1ccc(Sc2ccc([N+](=O)[O-])cc2)cc1
inactive: [1] 40.8% | [2] -0.1% | [3] 46% | [4] -5% | [5] 5.8% | [6] 26.8%

CN(C)CC1CCCC/C1=N/O (configuration not stated)
inactive: [1] 0.5% | [2] -6.75% | [3] -9.4% | [4] -17.5% | [5] 2.55% | [6] -5.15%

C=C(C)CNCC(=C)C
inactive: [1] 35.3% | [2] 14.1% | [3] -8.25% | [4] -16.8% | [5] 17.9% | [6] 21.6%

O=C(O)c1cc(Br)cc([N+](=O)[O-])c1
inactive: [1] -9.15% | [2] 15.1% | [3] -14.9% | [4] -49.3% | [5] -16.2% | [6] 21.1%

COc1ccc(C2CC(=O)N(c3nccc(C)n3)C(=O)C2)cc1
inactive: [1] 13.5% | [2] 14.4% | [3] 15.9% | [4] -19.1% | [5] -16.5% | [6] 14.2%

Cc1c(N/C=C(\C#N)C(=O)c2ccc(Cl)cc2)c(=O)n(-c2ccccc2)n1C
inactive: [1] -8.15% | [2] 6.6% | [3] -7.25% | [4] 27.2% | [5] 2.35% | [6] 30.9%

CCCCCCCC(CC#N)(CCCCC)CCCCCC (configuration not stated)
inactive: [1] 16.6% | [2] -10.1% | [3] 11.9% | [4] -8.3% | [5] 7.1% | [6] 26.1%

O=C/C(=C1/C=Cc2cc([N+](=O)[O-])ccc2S1)c1ccccc1
inactive: [1] -6.5% | [2] -18.8% | [3] -11% | [4] -14.8% | [5] -9.05% | [6] -6.6%

C[N+](C)(CCOc1ccccc1)Cc1ccccc1
inactive: [1] 55% | [2] 25.8% | [3] 39.3% | [4] 26.8% | [5] 48% | [6] 31.5%

COc1c(OC)c(C2(O)C(=O)N(C)c3ccccc32)c2c(c1C1(O)C(=O)N(C)c3ccccc31)OCO2 (configuration not stated)
inactive: [1] 4.25% | [2] 1.7% | [3] -14.9% | [4] 1.2% | [5] 3.05% | [6] 22.9%

COc1cccc(/C=C2\CCC(C)(CN(C)C)C2=O)c1 (configuration not stated)
inactive: [1] 32.9% | [2] 9.1% | [3] 38.9% | [4] 29.2% | [5] 13.2% | [6] 29.9%
